Sampled rows, rich in hits. Any-hit rate of the full collection: about 2.6%.
Platelet DG rel = inhibitors of platelet dense granule secretion, primary screen, cell-based, MLPCN, human platelets. human platelet-rich plasma, SFLLRN dense granule ATP release, luminescence. inhibition, %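 (compounds screened at 7.5 µM in platelet-rich plasma)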. 300,000 compounds, 0.22% hits. AID 1663, 2009;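 active = mean replicate score, as percent of positive control, at or above 50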
Exocytosis inh = LAMP-1 surface exposure blockers, TALL-104 cells – cell-based, flow cytometry, MLPCN library, primary screen | TALL-104 LAMP-1 surface exposure; cells stimulated with thapsigargin and PMA | 360,000 compounds, 0.66% hits | inhibition, % at 10 µM;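 active = inhibition above about 55%, limit read from the data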
PfM18AAP inh = PfM18AAP inhibitors, malaria aminopeptidase, primary screen, biochemical, QFRET, recombinant enzyme; M18 aspartyl aminopeptidase (Plasmodium falciparum 3D7); H-Glu-NHMec fluorogenic cleavage; inhibition, % at 7.35 µM; 290,000 compounds, 1.2% hits; AID 1822, 2009;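 active = inhibition above the campaign mean inhibition over all tested compounds plus 3 SD, cut at about 28% in these data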;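 also: 0% = plate median of test compound wells and 100% = 2 mM ZnCl2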
Rce1 inhib = yeast Rce1p protease inhibitors, primary screen, biochemical, fluorescence, cell-free homogeneous; 290,000 compounds, 0.27% hits; CAAX prenyl protease 2 (Saccharomyces cerevisiae (strain ATCC 204508 / S288c)), Q03530; AID 2563, 2010; yeast membranes, quenched prenylated peptide cleavage fluorescence; calls only;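 active = fall in fluorescence gain of 50% or more versus controls, with final raw signal at or below 3038400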;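 also: plate controls were neutral control wells for no effect and wells lacking membranes for full effect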
ABHD5-PLIN5 inh = ABHD5-PLIN5 interaction inhibitors, primary screen, cell lysate, split luciferase complementation, luminescence; Perilipin-5 (Homo sapiens) + 1-acylglycerol-3-phosphate O-acyltransferase ABHD5 (Homo …; Split G. princeps luciferase complementation, 4 h; inhibition, % at 4 µM; 360,000 compounds, 0.78% hits; AID 602281, 2012;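 active = inhibition above the mean inhibition across every tested compound plus 3 SD, cut at about 22% in these data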;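 also: 0% = DMSO only wells and the 100% control is not disclosed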
Target sequence (Q00G26 whole entry, looked up): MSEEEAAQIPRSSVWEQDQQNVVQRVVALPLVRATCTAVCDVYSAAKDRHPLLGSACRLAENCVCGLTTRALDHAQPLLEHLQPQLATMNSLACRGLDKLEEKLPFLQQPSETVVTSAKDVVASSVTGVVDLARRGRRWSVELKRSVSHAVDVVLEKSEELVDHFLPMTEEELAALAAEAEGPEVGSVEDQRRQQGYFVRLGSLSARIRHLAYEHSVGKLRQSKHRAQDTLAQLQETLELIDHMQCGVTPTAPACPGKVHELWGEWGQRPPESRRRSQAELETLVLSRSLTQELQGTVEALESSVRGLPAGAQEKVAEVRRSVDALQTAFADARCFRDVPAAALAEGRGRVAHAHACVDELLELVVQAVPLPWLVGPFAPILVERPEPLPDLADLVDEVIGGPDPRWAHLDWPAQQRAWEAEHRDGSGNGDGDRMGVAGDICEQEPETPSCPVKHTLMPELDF
Target sequence (Q8WTS1 whole entry, looked up): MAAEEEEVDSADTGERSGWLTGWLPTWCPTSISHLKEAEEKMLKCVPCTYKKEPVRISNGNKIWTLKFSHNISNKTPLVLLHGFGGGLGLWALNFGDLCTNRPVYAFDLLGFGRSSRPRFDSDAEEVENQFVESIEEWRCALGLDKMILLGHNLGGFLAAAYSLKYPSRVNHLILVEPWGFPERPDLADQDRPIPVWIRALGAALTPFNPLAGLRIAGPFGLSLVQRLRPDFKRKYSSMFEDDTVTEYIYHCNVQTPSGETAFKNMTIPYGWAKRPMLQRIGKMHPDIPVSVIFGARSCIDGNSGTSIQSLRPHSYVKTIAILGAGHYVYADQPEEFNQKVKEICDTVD
ABHD5-PLIN5 conf = ABHD5-PLIN5 interaction inhibitors, confirmation, biochemical, luminescence. inhibition, % at 4 µM. shares compounds with ABHD5-PLIN5 inh. 2,200 compounds, 67% hits; in the data active = inhibition above about 23%;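 also: 0% = DMSO vehicle wells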
HNF4 split-luc = HNF4 dimerization inhibitors, counter-screen for ABHD5-PLIN5 interaction inhibitor project, biochemical, split-luciferase complementation, luminescence. shares compounds with ABHD5-PLIN5 inh. inhibition, % at 4 µM. 2,200 compounds, 77% hits;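 active = mean inhibition across replicate wells exceeding the computed hit threshold, cut at about 13% in these data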;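 also: light from luciferase halves that rejoin when HNF4 fusion proteins dimerize; 0% = DMSO only wells and the 100% control is not given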
The depositor's hits bear a star; i = inactive; u = inconclusive; x = not tested or not shown.

SMILES	Platelet DG rel	Exocytosis inh	PfM18AAP inh	Rce1 inhib	ABHD5-PLIN5 inh	ABHD5-PLIN5 conf	HNF4 split-luc
O=C(c1nnsc1S(=O)(=O)c1ccc(Cl)cc1)N1CCOCC1	-1	-1	-34	i	51*	73*	71*
O=C(c1ccccc1)c1cc(Cl)ccc1N1C(=O)C=CC1=O	x	3	-104	x	38*	47*	98*
Cc1ccccc1C(=O)NCC(=O)OC(C)C(=O)NCc1ccco1 (stereo not given)	-9	3	x	i	25*	5	2
O=C(c1ccco1)N1CCN(S(=O)(=O)c2ccc(Oc3ccccc3)cc2)CC1	0	-4	-2	i	50*	8	18*
CC(C)(C)NC(=O)CN(C(=O)CNS(=O)(=O)c1ccccc1)c1ccc2c(c1)OCCO2	-1	-1	11	i	5	x	x
CC1CCCC(NC(=O)COC(=O)c2n[nH]c3ccccc23)C1C (stereo not given)	x	-5	x	x	-4	x	x
COc1ccc(Cn2c(/C=C/c3ccccc3)nc3ccccc32)cc1	5	3	-4	u	-3	x	x
COCCCNC(=O)CC(C)c1ccccc1 (stereo not given)	6	0	-5	i	4	x	x
CCOC(=O)N1CCN(C(=O)c2oc(=O)c3ccccc3c2-c2ccc(C)cc2)CC1	-2	-4	-5	i	-1	x	x
COCCOC(=O)/C(=C\c1cc(C(C)(C)C)c(O)c(C(C)(C)C)c1)C(C)=O	-2	24	12	i	44*	80*	72*
O=C(COC(=O)CCC(=O)c1ccccc1)NNC(=O)c1ccc(Cl)cc1	10	5	x	i	-7	x	x
O=C(CCl)Nc1nc(-c2ccco2)c(-c2ccco2)s1	11	-8	36*	i	37*	36*	54*
c1ccc(NCc2nc3ccccc3n2CCOc2ccccc2)cc1	9	1	0	i	3	x	x
O=C(CCCn1cc([N+](=O)[O-])cn1)NC1CCCCCC1	u	-1	1	i	99*	-5	5
Cc1cc(C)c2nc(-c3ccccn3)cc(C(=O)NCc3ccco3)c2c1	-37	-1	4	i	45*	21	26*
Cc1cc2oc(=O)cc(CN(C)Cc3cccc(F)c3)c2cc1C	-7	49	0	i	6	x	x
CCCNC(=O)c1cc(C2CCCCN2C(=O)c2ccc(NC(C)=O)cc2)on1 (stereo not given)	x	1	x	x	3	x	x
COc1ccc(CNC(=O)c2cccnc2Sc2ccc(Cl)cc2)cc1	-3	-3	0	i	89*	-6	10
NCCC1CCCC(CCN)N1 (stereo not given)	x	-2	x	x	0	x	x
O=C(CCC(=O)Nc1nnc(C2CCCCC2)s1)NCC1CCCO1 (stereo not given)	-1	-1	-10	i	0	x	x
O=C1C(=C(I)I)c2ccccc2-c2ccccc21	x	103*	x	x	43*	101*	102*
CCCCCNC(=O)C(c1cc2ccccc2o1)n1c(=O)c(-c2ccco2)nc2ccccc21 (stereo not given)	x	14	x	x	94*	85*	14*
COc1cc2c(cc1OC)C(c1c(Cl)cccc1Cl)=NCC2	x	0	x	x	-6	x	x
CCCn1c(CC)nc([N+](=O)[O-])c1S(=O)(=O)c1ccccc1	0	0	12	i	42*	50*	54*
O=C1/C(=C/c2ccccc2)CN(C(=O)CCN2CCOCC2)C/C1=C\c1ccccc1	x	48	x	x	99*	103*	105*
SMILES	Platelet DG rel	Exocytosis inh	PfM18AAP inh	Rce1 inhib	ABHD5-PLIN5 inh	ABHD5-PLIN5 conf	HNF4 split-luc
Cc1sc2nc(SCC(=O)Nc3c(C)n(C)n(-c4ccccc4)c3=O)n(C)c(=O)c2c1C	0	-1	14	i	24*	0	0
Cc1ccc(-n2nc(-c3ccco3)cc2C(=O)O)c(C)c1	-12	1	-1	i	31*	23*	27*
C[N+](C)(C)CCC(=O)N1C/C(=C/c2ccccc2)C(=O)/C(=C\c2ccccc2)C1	x	-4	x	x	92*	100*	100*
O=C(C[n+]1ccc2ccccc2c1)c1ccc2ccc3ccccc3c2c1	x	-2	x	x	28*	10	4
Cc1ccc(S(=O)(=O)/N=C/c2ccco2)cc1	4	2	-3	i	92*	6	8
O=C(CSc1c2c(nc3cc(Cl)ccc13)CCCC2)NCc1ccco1	-7	11	0	i	24*	42*	38*
COc1ccc(CCC(=O)Nc2c(-c3ccc(N(C)C)cc3)[nH][nH]c2=O)cc1	x	-3	x	x	86*	22	79*
O=C(CSc1nc2ccccc2n1CCc1ccccc1)N1CCOCC1	-12	0	-2	i	4	x	x
Cc1ccc(S(=O)(=O)n2cnc3ccccc32)cc1	6	0	-3	i	0	x	x
COc1cccc(-c2nc(CS(=O)(=O)CC(=O)NCCc3ccc(C)cc3)c(C)o2)c1	-1	-9	-3	i	10	x	x
Oc1ccc(-c2cn3c(n2)SCC3)cc1	-1	1	-2	i	0	x	x
Brc1ccc2nc(-c3ccccc3)c(Cc3ccsc3)n2c1	x	-5	x	x	-10	x	x
O=C(CCc1nnc2ccc(NCc3ccco3)nn12)Nc1ccccn1	9	-5	26	i	12	x	x
Cc1cc(NC(=O)Nc2ccc(F)c(Cl)c2)no1	7	-2	5	i	-3	x	x
CCOc1cc(C(c2c(O)nc(SC)[nH]c2=O)c2c(O)nc(SC)[nH]c2=O)ccc1O	0	-4	x	i	32*	89*	77*
C(#Cc1ccccc1)C[N+]1(CC#Cc2cccc3ccccc23)CCCC1	0	27	5	x	27*	11	3
CCC(=NC(CC)CO)C1=C(O)CC(C)(C)CC1=O (stereo not given)	1	-4	-2	i	-1	x	x
